Source: PubChem BioAssay (NCI)
Compounds without any hit were thinned out: in the full panel of roughly 79,000, 15% have a hit. Activity calls are given as the source filed them. Rule as the data show it: active = growth inhibition above about 70%; inactive = the rest.

Legend:
[1] = NCI Yeast Anticancer Drug Screen. Data for the rad52 strain (AID 147);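 also: 0% = growth of vehicle-treated control cultures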; conditions: S. cerevisiae rad52 mutant growth inhibition, stronger effect = higher value
Summary of the method: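 Compounds are applied to a genetically defined yeast strain lacking normal DNA damage repair, and inhibition of growth is expressed relative to cultures given vehicle only.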

[2] = NCI Yeast Anticancer Drug Screen. Data for the wt1 strain (AID 149);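 also: 0% = growth of vehicle-treated wt1 cultures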; conditions: S. cerevisiae wt1 strain (SPY 50644) growth inhibition, stronger effect = higher value
Summary of the method: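 Using yeast strain wt1, compound-induced growth inhibition was determined against vehicle-treated cultures.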

[3] = NCI Yeast Anticancer Drug Screen. Data for the rad50EPP+ strain (AID 151);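 also: 0% = growth of vehicle-treated control cultures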; conditions: S. cerevisiae rad50 mutant strain, stronger effect = higher value
Summary of the method: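 Compounds were applied to the rad50EPP+ yeast strain, which bears a defined DNA repair alteration, and growth inhibition was determined relative to vehicle-treated cultures.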

[4] = NCI Yeast Anticancer Drug Screen. Data for the rad50 strain (AID 155);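 also: 0% = growth of vehicle-only cultures of the same strain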; conditions: S. cerevisiae rad50 strain growth inhibition, stronger effect = higher value
Summary of the method: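 Relative growth inhibition (compound vs vehicle) was measured in yeast with a defined repair-gene alteration.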

[5] = NCI Yeast Anticancer Drug Screen. Data for the mec2-1 strain (AID 157); conditions: S. cerevisiae mec2-1 strain, stronger effect = higher value
Summary of the method: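 Strain: mec2-1 (DNA repair/cell cycle alteration). Compound exposure, then growth measured; inhibition expressed relative to vehicle.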

[6] = NCI Yeast Anticancer Drug Screen. Data for the rad14 strain (AID 159);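 also: 0% = growth of vehicle-treated control cultures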; conditions: S. cerevisiae rad14 strain growth inhibition, stronger effect = higher value
Summary of the method: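 Screen for anticancer potential: a yeast strain altered in DNA damage repair is grown with compound, and reduced growth is quantified against vehicle controls.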

[7] = NCI Yeast Anticancer Drug Screen. Data for the sgs1 mgt1 strain (AID 161);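 also: 0% = growth of cultures given vehicle only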; conditions: S. cerevisiae sgs1 mgt1 strain, stronger effect = higher value
Summary of the method: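 Mutant yeast exposed to compound; growth scored against vehicle-only wells.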

[8] = NCI Yeast Anticancer Drug Screen. Data for the CLN2oe strain (AID 163);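 also: 0% = growth of vehicle-only control cultures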; conditions: S. cerevisiae CLN2oe strain, stronger effect = higher value
Summary of the method: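 Growth of a genetically modified yeast strain is measured after compound exposure and compared with cultures given vehicle alone.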

[9] = NCI Yeast Anticancer Drug Screen. Data for the bub3 strain (AID 167); conditions: S. cerevisiae bub3 mutant strain, stronger effect = higher value
Summary of the method: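 Screening used yeast with an engineered genetic alteration affecting cell cycle control. Compound-exposed cultures were compared with vehicle cultures, and reduced growth was taken as inhibition.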

[10] = NCI Yeast Anticancer Drug Screen. Data for the wt2 strain (AID 169);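 also: 0% = growth of vehicle-treated yeast cultures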; conditions: S. cerevisiae wt2 strain growth inhibition, stronger effect = higher value
Summary of the method: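 This strain belongs to a panel of yeast strains with defined genetic alterations in DNA damage repair or cell cycle control. Compounds are applied, and growth inhibition is measured against vehicle-treated cultures.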

[11] = NCI Yeast Anticancer Drug Screen. Data for the mlh1 strain (AID 171);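 also: 0% = growth of vehicle-treated control cultures of the same strain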; conditions: S. cerevisiae mlh1 strain growth inhibition, stronger effect = higher value
Summary of the method: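 Growth of the mutant yeast strain after compound exposure, expressed as inhibition relative to vehicle-only controls.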

[12] = NCI Yeast Anticancer Drug Screen. Data for the sgs1 strain (AID 173);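 also: 0% = growth of vehicle-only control cultures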; conditions: S. cerevisiae sgs1 mutant, stronger effect = higher value
Summary of the method: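 Growth of a yeast strain bearing a defined genetic alteration is measured after compound treatment. Inhibition is expressed relative to vehicle-only controls.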

[13] = NCI Yeast Anticancer Drug Screen. Data for the mlh1 rad18 strain (AID 175); conditions: S. cerevisiae mlh1 rad18 strain growth inhibition, stronger effect = higher value
Summary of the method: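 Read-out is yeast growth inhibition, calculated against vehicle-only controls. The compound was applied to a strain engineered with DNA damage repair alterations.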

[14] = NCI Yeast Anticancer Drug Screen. Data for the rad18 strain (AID 177); conditions: S. cerevisiae rad18 mutant growth inhibition, stronger effect = higher value
Summary of the method: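 Growth of the mutant yeast strain after compound exposure, normalised to vehicle-only cultures.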

[15] = NCI Yeast Anticancer Drug Screen. Data for the mgt1 strain (AID 153); conditions: S. cerevisiae mgt1 mutant growth inhibition, stronger effect = higher value
Summary of the method: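 Strain: mgt1 yeast, one of a set carrying defined DNA damage repair or cell cycle control alterations. Compound-treated growth compared with vehicle.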

[16] = NCI Yeast Anticancer Drug Screen. Data for the cln2 rad14 strain (AID 165);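 also: 0% = growth equal to vehicle treated cultures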; conditions: S. cerevisiae cln2 rad14 strain, stronger effect = higher value
Summary of the method: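 Compounds are applied to the cln2 rad14 yeast strain, and growth is then compared with that of vehicle-treated cultures to give inhibition.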

[17] = at 5.0 µM (retest, dose inferred, filed as 0.5)
[18] = at 50.0 µM (retest, dose inferred, filed as 5.0)

Measured: growth inhibition

Nc1cc2c(cc1N)-c1ccccc1C2=O
inactive: [1]; at 1.2 µM -3% | [1]; at 3.7 µM -3% | [1]; at 11.0 µM 2% | [1]; at 33.0 µM 23% | [2]; at 1.2 µM -2% | [2]; at 3.7 µM -3% | [2]; at 11.0 µM -4% | [2]; at 33.0 µM 3% | [2]; at 100.0 µM 36% | [3]; at 1.2 µM 1% | [3]; at 3.7 µM 9% | [3]; at 11.0 µM 18% | [3]; at 33.0 µM 31% | [4]; at 1.2 µM 0% | [4]; at 3.7 µM -57% | [4]; [17] 4% | [4]; at 11.0 µM 19% | [4]; at 33.0 µM 37% | [4]; [18] 67% | [5]; at 1.2 µM -2% | [5]; at 3.7 µM -4% | [5]; [17] 0% | [5]; at 11.0 µM -1% | [5]; at 33.0 µM 9% | [5]; [18] 23% | [5]; at 50.0 µM 39% | [6]; at 1.2 µM -1% | [6]; at 3.7 µM 3% | [6]; at 11.0 µM 8% | [6]; at 33.0 µM 26% | [7]; [17] -8% | [7]; [18] 17% | [7]; at 50.0 µM -11.9% | [8]; at 1.2 µM -3% | [8]; at 3.7 µM 0% | [8]; at 11.0 µM 2% | [8]; at 33.0 µM 2% | [8]; at 100.0 µM 13% | [9]; at 1.2 µM -2% | [9]; at 3.7 µM 1% | [9]; [17] 0% | [9]; at 11.0 µM 0% | [9]; at 33.0 µM 4% | [9]; [18] 49% | [9]; at 50.0 µM 45.1% | [9]; at 100.0 µM 65% | [10]; at 1.2 µM -3% | [10]; at 3.7 µM 6% | [10]; at 11.0 µM -2% | [10]; at 33.0 µM 1% | [10]; at 100.0 µM 41% | [11]; at 1.2 µM -1% | [11]; at 3.7 µM -2% | [11]; at 11.0 µM -2% | [11]; at 33.0 µM 2% | [12]; at 1.2 µM -3% | [12]; at 3.7 µM -3% | [12]; at 11.0 µM -1% | [12]; at 33.0 µM 6% | [13]; [17] 0% | [13]; [18] 57% | [13]; at 50.0 µM 68.7% | [14]; at 1.2 µM -3% | [14]; at 3.7 µM 1% | [14]; at 11.0 µM 5% | [14]; at 33.0 µM 21%
active: [1]; at 100.0 µM 87% | [3]; at 100.0 µM 70% | [4]; at 50.0 µM 71.4% | [4]; at 100.0 µM 92% | [5]; at 100.0 µM 70% | [6]; at 100.0 µM 97% | [11]; at 100.0 µM 86% | [12]; at 100.0 µM 74% | [14]; at 100.0 µM 93%

CCC(OC(C)=O)C1CC(C(C)C)CCC1C (stereo not drawn)
active: [3]; at 100.0 µM 96% | [15]; at 100.0 µM 82% | [5]; at 100.0 µM 76% | [6]; at 100.0 µM 99% | [16]; [18] 73% | [16]; at 50.0 µM 72.2% | [9]; at 100.0 µM 84% | [12]; at 100.0 µM 95% | [14]; at 100.0 µM 83%
inactive: [1]; at 1.2 µM 1% | [1]; at 3.7 µM 2% | [1]; at 11.0 µM 4% | [1]; at 33.0 µM -73% | [1]; at 100.0 µM 22% | [2]; at 1.2 µM -1% | [2]; at 3.7 µM -1% | [2]; at 11.0 µM -2% | [2]; at 33.0 µM 2% | [2]; at 100.0 µM 44% | [3]; at 1.2 µM 0% | [3]; at 3.7 µM 0% | [3]; at 11.0 µM 15% | [3]; at 33.0 µM 46% | [15]; at 1.2 µM -1% | [15]; at 3.7 µM 0% | [15]; at 11.0 µM 0% | [15]; at 33.0 µM 5% | [5]; at 1.2 µM 2% | [5]; at 3.7 µM 3% | [5]; [17] 4% | [5]; at 11.0 µM 6% | [5]; at 33.0 µM 9% | [5]; [18] 34% | [5]; at 50.0 µM 24.2% | [6]; at 1.2 µM 0% | [6]; at 3.7 µM 0% | [6]; at 11.0 µM 5% | [6]; at 33.0 µM 17% | [7]; [17] -7% | [7]; [18] 39% | [7]; at 50.0 µM 21.8% | [8]; at 1.2 µM -4% | [8]; at 3.7 µM -5% | [8]; at 11.0 µM 2% | [8]; at 33.0 µM 0% | [8]; at 100.0 µM 5% | [16]; [17] 9% | [9]; at 1.2 µM -2% | [9]; at 3.7 µM -1% | [9]; [17] 0% | [9]; at 11.0 µM -3% | [9]; at 33.0 µM -2% | [9]; [18] 29% | [9]; at 50.0 µM 21.4% | [10]; at 1.2 µM -1% | [10]; at 3.7 µM 7% | [10]; at 11.0 µM 0% | [10]; at 33.0 µM -3% | [10]; at 100.0 µM 40% | [12]; at 1.2 µM -1% | [12]; at 3.7 µM 1% | [12]; at 11.0 µM 6% | [12]; at 33.0 µM 18% | [13]; [17] -1% | [13]; [18] 19% | [13]; at 50.0 µM 27.6% | [14]; at 1.2 µM 2% | [14]; at 3.7 µM 2% | [14]; at 11.0 µM 4% | [14]; at 33.0 µM 11%

CCOC(=O)CC1(C)/C(=N\Nc2ccc([N+](=O)[O-])cc2[N+](=O)[O-])CCC2C1CCC1(C)C(C(C)CCCC(C)C)CCC21 (stereo not drawn)
active: [4]; [17] 92% | [4]; [18] 90%
inactive: [1]; at 1.2 µM 0% | [1]; at 3.7 µM 0% | [1]; at 11.0 µM 0% | [1]; at 33.0 µM 1% | [1]; at 100.0 µM -2% | [2]; at 1.2 µM 0% | [2]; at 3.7 µM -1% | [2]; at 11.0 µM -1% | [2]; at 33.0 µM -1% | [2]; at 100.0 µM -3% | [3]; at 1.2 µM -2% | [3]; at 3.7 µM -1% | [3]; at 11.0 µM -2% | [3]; at 33.0 µM -2% | [3]; at 100.0 µM 1% | [4]; at 1.2 µM 1% | [4]; at 3.7 µM 2% | [4]; at 11.0 µM 3% | [4]; at 33.0 µM 0% | [4]; at 50.0 µM -50.5% | [4]; at 100.0 µM -1% | [5]; at 1.2 µM -4% | [5]; at 3.7 µM -4% | [5]; [17] 10% | [5]; at 11.0 µM -5% | [5]; at 33.0 µM -1% | [5]; [18] 10% | [5]; at 50.0 µM -6.8% | [5]; at 100.0 µM -5% | [6]; at 1.2 µM 0% | [6]; at 3.7 µM -2% | [6]; at 11.0 µM -4% | [6]; at 33.0 µM -3% | [6]; at 100.0 µM -3% | [7]; [17] 6% | [7]; [18] 4% | [7]; at 50.0 µM -26.4% | [8]; at 1.2 µM -2% | [8]; at 3.7 µM -4% | [8]; at 11.0 µM 6% | [8]; at 33.0 µM -2% | [8]; at 100.0 µM -5% | [16]; [17] 7% | [16]; [18] -3% | [16]; at 50.0 µM -21.4% | [9]; at 1.2 µM -1% | [9]; at 3.7 µM -3% | [9]; [17] -10% | [9]; at 11.0 µM -5% | [9]; at 33.0 µM -3% | [9]; [18] -11% | [9]; at 50.0 µM -1.1% | [9]; at 100.0 µM -5% | [10]; at 1.2 µM 0% | [10]; at 3.7 µM 1% | [10]; at 11.0 µM 0% | [10]; at 33.0 µM -1% | [10]; at 100.0 µM -1% | [11]; at 1.2 µM -1% | [11]; at 3.7 µM -3% | [11]; at 11.0 µM -2% | [11]; at 33.0 µM -3% | [11]; at 100.0 µM -3% | [13]; [17] 4% | [13]; [18] 2% | [13]; at 50.0 µM 0.05% | [14]; at 1.2 µM -2% | [14]; at 3.7 µM -5% | [14]; at 11.0 µM -3% | [14]; at 33.0 µM -5% | [14]; at 100.0 µM -4%
